Experimental data reported in PubChem BioAssay AID1159580 (chemical genetic matrix, 2015).
Where “and” joins values, the source holds several entries; their conditions need not be identical. Equal entries are not always repeated. Hit rate of the full screen: of about 5,500 compounds, about 2,000 (36%) were called active. Another 18% or so got no clear call; they are omitted. Cut-off read from the data, not from the text of the source: active = normalized growth mostly below about 0.91 (no sharp cut-off); inconclusive = no clear call, values can overlap the other calls; inactive = mostly above about 0.92. Some of the results follow. Where a SMILES comes first, the peptide text is derived from it. Side-chain parts run from the residue outwards. [ ]: non-standard residue; d: D form. The star is where a group is joined. X1 = CCC(C)C(N)C1=NC(C(=O)*)CS1; Orn = NCCC[CH](N)C(=O)O

Assay: chemical genetic growth profiling, strain panel (AID 1159580);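 note: tested at 20 µM; growth read once vehicle control cultures reached saturation at 30 °C; 1 = growth at the plate median or of vehicle wells; lower values mean less growth of the strain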
Settings: S. cerevisiae deletion strains, growth OD

Measured: normalized growth

CCC(C)C(N)C1=NC(C(=O)NC(CC(C)C)C(=O)NC(CCC(=O)O)C(=O)NC(C(=O)NCCCCC2NC(=O)C(CC(N)=O)NC(=O)C(CC(=O)O)NC(=O)C(Cc3cnc[nH]3)NC(=O)C(Cc3ccccc3)NC(=O)C(C(C)CC)NC(=O)C(CCCN)NC2=O)C(C)CC)CS1 (stereo not drawn) (cyclo(DNK([Ile-Glu-Leu-X1])[Orn]IFH); configuration not given here)
inactive: locus YAL013W, strain DEP1, hits give low values 1.01 | locus YAL021C, strain ccr4, hits give low values 0.992 | locus YAL026C, strain drs2, hits give low values 0.929 | locus YAL030W, strain snc1, hits give low values 0.997 | locus YBL061C, strain skt5, hits give low values 1 | locus YBR009C, strain hhf1, hits give low values 0.952 | locus YBR021W, strain FUR4, hits give low values 1.01 | locus YBR023C, strain chs3, hits give low values 1.02 | locus YBR171W, strain sec66, hits give low values 1 | locus YBR229C, strain ROT2, hits give low values 0.991 | locus YBR231C, strain swc5, hits give low values 0.999 | locus YBR279W, strain paf1, hits give low values 1.01 | locus YCL011C, strain gbp2, hits give low values 0.968 | locus YCL016C, strain dcc1, hits give low values 0.981 | locus YCL029C, strain bik1, hits give low values 1.01 | locus YCL061C, strain MRC1, hits give low values 0.993 | locus YCL069W, strain vba3, hits give low values 1 | locus YCR088W, strain abp1, hits give low values 1.01 | locus YDL005C, strain med2, hits give low values 0.999 | locus YDL035C, strain GPR1, hits give low values 0.998 | locus YDL040C, strain nat1, hits give low values 1.01 | locus YDL074C, strain BRE1, hits give low values 1.04 | locus YDL101C, strain DUN1, hits give low values 1 | locus YDL185W, strain tfp1, hits give low values 1.04 | locus YDL192W, strain arf1, hits give low values 1 | locus YDR001C, strain nth1, hits give low values 0.987 | locus YDR069C, strain doa4, hits give low values 1.02 | locus YDR101C, strain arx1, hits give low values 1.02 | locus YDR137W, strain rgp1, hits give low values 0.992 | locus YDR150W, strain NUM1, hits give low values 1 | locus YDR159W, strain sac3, hits give low values 0.996 | locus YDR162C, strain NBP2, hits give low values 0.976 | locus YDR195W, strain ref2 0.976 | locus YDR297W, strain sur2, hits give low values 1.01 | locus YDR318W, strain mcm21, hits give low values 0.989 | locus YDR334W, strain swr1, hits give low values 1.01 | locus YDR335W, strain msn5, hits give low values 1.01 | locus YDR388W, hits give low values 1.01 | locus YDR392W, strain spt3, hits give low values 0.94 | locus YDR502C, strain sam2, hits give low values 1.01 | locus YEL003W, strain gim4, hits give low values 1.01 | locus YEL037C, strain rad23, hits give low values 1.01 | locus YEL061C, strain CIN8 (second series), hits give low values 1.01 | locus YEL061C, strain CIN8, hits give low values 0.998 | locus YER015W, strain faa2, hits give low values 1.01 | locus YER016W, strain bim1, hits give low values 1 | locus YER110C, hits give low values 1 | locus YER111C, strain swi4, hits give low values 1.01 | locus YER155C, strain BEM2 (second series), hits give low values 1.01 | locus YER155C, strain BEM2, hits give low values 0.992 | locus YER167W, strain BCK2, hits give low values 1.01 | locus YFR010W, strain ubp6, hits give low values 1.03 | locus YGL078C, strain dbp3, hits give low values 1.01 | locus YGL086W, strain mad1, hits give low values 1.05 | locus YGL167C, strain pmr1, hits give low values 1.02 | locus YGL173C, strain kem1, hits give low values 1 | locus YGL227W, strain vid30, hits give low values 1 | locus YGL240W, strain doc1, hits give low values 1.03 | locus YGL248W, strain PDE1, hits give low values 1 | locus YGL253W, strain hxk2, hits give low values 0.993 | locus YGR135W, strain pre9, hits give low values 1.01 | locus YGR252W, strain gcn5, hits give low values 0.924 | locus YHR013C, strain ard1, hits give low values 0.991 | locus YHR027C, strain rpn1, hits give low values 1.01 | locus YHR030C, strain SLT2, hits give low values 1 and 1.02 | locus YHR079C, strain IRE1 (second series), hits give low values 1 | locus YHR079C, strain IRE1, hits give low values 1.05 | locus YHR094C, strain hxt1, hits give low values 0.993 | locus YHR129C, strain ARP1, hits give low values 0.994 | locus YHR142W, strain chs7, hits give low values 1.04 | locus YHR200W, strain rpn10, hits give low values 0.984 | locus YIL066C, strain RNR3, hits give low values 1 | locus YIL073C, strain SPO22, hits give low values 1.19 | locus YIL125W, strain kgd1, hits give low values 1.01 | locus YIR030C, strain dcg1, hits give low values 0.993 | locus YJL092W, strain hpr5, hits give low values 1 | locus YJL095W, strain BCK1 (second series), hits give low values 1.01 | locus YJL095W, strain BCK1, hits give low values 0.999 and 1.04 | locus YJL115W, strain asf1, hits give low values 0.989 | locus YJL129C, strain trk1, hits give low values 1.02 | locus YJL134W, strain LCB3, hits give low values 1 | locus YJL154C, strain vps35, hits give low values 1 | locus YJL164C, strain tpk1, hits give low values 0.972 | locus YJL166W, strain qcr8, hits give low values 1.01 | locus YJL168C, strain set2, hits give low values 1.01 | locus YJL187C, strain SWE1 (second series), hits give low values 0.997 | locus YJL187C, strain SWE1, hits give low values 1 | locus YJR043C, strain POL32, hits give low values 0.996 | locus YJR066W, strain TOR1, hits give low values 0.969
